Shown is part of a subset that was picked to be rich in hits.
Shiga inhibitor: inhibitors of Shiga toxin in Vero cells. Vero cells, Shiga toxin protein synthesis inhibition reporter. inhibition, % at 38.7 µM. 290,000 tested, 9.2% active; in the data active = inhibition mostly above about 28%, no sharp cut-off; inactive = mostly below about 43%; also: 0% is about no effect
Tb PYK inh: inhibitors of Trypanosoma brucei pyruvate kinase; Q57TT1; TbPYK enzyme, Kinase-Glo Plus ATP luminescence, 45 min; Potency, µM (highest dose often 76.8 µM), for the others: at the highest dose activity, negative = inhibition, actives largely listed as inhibitors; 410,000 tested, 0.12% active; AID 624173; also: potency is read from the fitted curve at half-maximal effect; % is scaled to controls: 0 for no effect and ±100 for the full control effect; nearly all actives have a fitted effect of over 50% in size
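TbPYK + substrate in 50 mM TEA pH 7.2, 100 mM KCl, 10 mM MgCl2, 0.05% BSA, 0.01% Tween-20; cpd pinned; ADP 130 uM final; 45 min RT; Kinase-Glo Plus 10 min; luminescence endpoint.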
FBPA Giardia inh: inhibitors of Giardia lamblia fructose-1,6-bisphosphate aldolase; 290,000 tested, 0.71% active; Potency, µM (highest dose often 59.6 µM), without a hit: at the top dose activity, negative = inhibition, most hits filed as inhibitors; A8B2U2; purified Giardia FBPA; also: potency is read from the fitted curve at half-maximal effect; % is scaled to controls: 0 for no effect and ±100 for the full control effect; nearly all actives have a fitted effect of over 55% in size
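Giardia FBPA (40 nM reagent) was preincubated 10 min at RT with compound (up to 57.5 uM final), then substrate plus GAPDH/TPI/NAD/arsenate coupling system with diaphorase/resazurin was added; resorufin fluorescence (525/598 nm) was read after 20 min.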
LmPK inhibitor: inhibitors of Leishmania mexicana pyruvate kinase; Q27686; purified LmPK, Kinase-Glo ATP luminescence, 1 h; Potency, µM (highest dose often 57.5 µM), without a hit: top-dose activity change, negative = inhibition, usual class: inhibitors; 290,000 tested, 0.37% active; also: potency is read from the fitted curve at half-maximal effect; % is scaled to controls: 0 for no effect and ±100 for the full control effect
Target sequence (Q27686 whole entry, looked up): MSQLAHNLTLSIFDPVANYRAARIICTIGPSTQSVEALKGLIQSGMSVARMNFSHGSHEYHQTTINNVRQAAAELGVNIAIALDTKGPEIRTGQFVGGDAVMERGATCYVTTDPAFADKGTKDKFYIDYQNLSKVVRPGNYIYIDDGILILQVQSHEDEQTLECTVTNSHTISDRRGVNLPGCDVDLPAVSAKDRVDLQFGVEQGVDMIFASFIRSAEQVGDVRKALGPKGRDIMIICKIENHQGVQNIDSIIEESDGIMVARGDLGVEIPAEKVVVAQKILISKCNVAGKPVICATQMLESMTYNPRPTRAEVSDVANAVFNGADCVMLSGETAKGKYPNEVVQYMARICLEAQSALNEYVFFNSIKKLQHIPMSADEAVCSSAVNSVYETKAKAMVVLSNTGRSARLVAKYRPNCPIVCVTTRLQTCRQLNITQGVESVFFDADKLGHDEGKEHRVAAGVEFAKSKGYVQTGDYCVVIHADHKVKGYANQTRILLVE
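Purified LmPK (0.1 nM) with 0.5 mM PEP and 0.1 mM ADP in imidazole buffer pH 7.2 with MgCl2/KCl, 1 h at room temperature. ATP formed was read by luciferase luminescence and normalized to no-enzyme and uninhibited controls.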
CHX counter: counter-screen hit for Shiga toxin inhibitors, cycloheximide. cell reporter, cycloheximide protein synthesis inhibition counterscreen. max response, %. 300,000 tested, 12% active. AID 2314; in the data active = max response mostly above about 13%, no sharp cut-off; inactive = mostly below about 14%; also: read at 38.3 µM for the half of the compounds with a filed dose; 0% is about no effect
RE007 growth inh: less growth of the S. pombe RE007 Vpr strain. S. pombe RE007 Vpr strain, BacTiter-Glo ATP luminescence, 24 h. 360,000 tested, 0.21% active. Potency, µM (highest dose often 92.2 µM), inactives show at the highest dose activity change, negative = less growth, hits mostly inhibitors; active = well fitted falling curve with a large enough effect; also: potency is read from the fitted curve at half-maximal effect; % is scaled to controls: 0 for no effect and ±100 for the full control effect; nearly all actives have a fitted effect of over 50% in size
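Fission yeast strain RE007, carrying one chromosomally integrated HIV-1 vpr copy, was seeded at OD 0.01 in PMG+AL medium with 23 nL pinned compound. After 24 h at 30 °C and 99% humidity, viability was read by BacTiter-Glo luminescence.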
An asterisk follows results filed as active; ? = inconclusive; . = not tested or not shown; [ ] = another dose, or the depositor's remark. Unless noted, calls follow the shape of the dose curve; as a rule, active = well fitted curve in the direction sought with a large enough effect; inconclusive = small, poorly fitted or top-dose-only effect, or another doubt; inactive = no such curve, though single readings can be large; an effect the other way counts as inactive or inconclusive.

SMILES	Shiga inhibitor	Tb PYK inh	FBPA Giardia inh	LmPK inhibitor	CHX counter	RE007 growth inh
COc1ccc2nc(NC(=O)CCc3ccc(OC)c(OC)c3)sc2c1	30	5%	4%	-1%	30*	-1%
N=C1/C(=C\c2ccc(OC(=O)c3ccccc3Cl)cc2)C(=O)N=C2SC(N3CCOCC3)=NN12	58*	-11%	.	-9%	24*	-17%
CCOC(=O)CC(NC(=O)c1cc2cc(Cl)ccc2oc1=O)c1ccc(C)cc1 (configuration not stated)	.	-10%	.	.	.	.
CCOc1ccc(NC(=O)Cc2csc(COc3cccc(C)c3)n2)cc1	.	4%	.	.	.	.
CC(C)(C)OC(=O)C(Br)CCBr (configuration not stated)	-15	.	-9%	.	-8	.
O=C(Nc1ccc(Cl)cn1)c1ccc(COCC(F)(F)C(F)F)o1	67*	1%	-6%	2%	18*	?
CCOC(=O)C1C(=O)C=C(c2ccc(NS(C)(=O)=O)cc2)CC1c1ccco1 (configuration not stated)	12	-2%	7%	-1%	3	-5%
C/C(=N\Nc1nccnc1Cl)c1ccc(O)cc1	29*	2%	?	-7%	26*	-26%
Cn1c(=O)[nH]c(=O)c2c1nc1n2CCN1c1ccccc1	.	0%	.	.	.	.
CCCCCCCCCCCCCCCCSCC(COC)COP(=O)([O-])OCC[N+](C)(C)C (configuration not stated)	-12	-1%	5%	.	15	.
COc1cccc(/C=N/Nc2ncccc2[N+](=O)[O-])c1OC	-15	?	-3%	14µM*	-4	?
CC(=O)Nc1cccc(C(=O)/C=C/c2ccc(Br)cc2)c1	-1	3%	-5%	-2%	-5	?
COC(=O)NC(CCc1ccccc1)C(C(=O)OC)C(=O)OC (configuration not stated)	.	.	0%	.	.	.
COc1ccc2cc(C(=O)Nc3ccccc3)sc(=O)c2c1OC	34*	-11%	3%	-7%	43*	.
C/C(=N\NC(=O)CNC(=O)c1ccco1)c1ccc(Br)cc1	3	-4%	.	-3%	-2	1%
COc1cccc(Cn2c(CNC(=O)Cc3cccc(C)c3)nc3cccnc32)c1	.	0%	.	.	.	.
Oc1c(/C=C/C=C/C=Nc2ccccc2)sc(=S)n1Cc1ccccc1	72*	1%	-21%	-19%	25*	-1%
COc1ccccc1N1CCN(c2ccc(-c3ccccc3)nn2)CC1	139*	?	11%	?	42*	-20%
CN[C@H](CC(C)C)C(=O)N[C@H]1C(=O)N[C@@H](CC(N)=O)C(=O)N[C@H]2C(=O)N[C@H]3C(=O)N[C@H](C(=O)N[C@H](C(=O)O)c4cc(O)cc(O)c4-c4cc3ccc4O)[C@H](O)c3ccc(c(Cl)c3)Oc3cc2cc(c3O[C@@H]2OC(CO)[C@@H](O)[C@H](O)[C@H]2O[C@H]2C[C@](C)(N)[C@H](O)[C@H](C)O2)Oc2ccc(cc2Cl)[C@H]1O (some centres not stated)	.	2%	.	.	.	.
O=c1c2sccc2n(Cc2cc(=O)n3ccccc3n2)c(=O)n1-c1ccccc1	-5	5%	-1%	-2%	1	2%
N#Cc1cc2c(nc1SC1CC(=O)N(c3ccccc3)C1=O)CCC2 (configuration not stated)	115*	-1%	-8%	3%	83*	-1%
O=c1[nH]cnc2c1oc1ccccc12	70*	-15%	-5%	-6%	34*	0%
O=C(NNC(=O)c1ccc2c(c1)OCO2)NC1CCCCC1	-6	1%	4%	1%	-5	7%
CC(=O)Nc1ccccc1C(=O)C(=O)Nc1cccc(Br)c1	100*	6%	-2%	4%	37*	-5%
Cc1ccc(Nc2nc3nonc3[nH]c2=O)cc1Cl	84	-11%	-6%	6%[11.5 µM]	6	?
SMILES	Shiga inhibitor	Tb PYK inh	FBPA Giardia inh	LmPK inhibitor	CHX counter	RE007 growth inh
CC(=O)c1c(C)[nH]c(C(=O)Nc2ccc(F)cc2F)c1C	65*	6%	10%	0%	44*	7%
N/C(=N\OC(=O)C1CCCCC1)c1ccc(Br)cc1	51*	1%	6%	0%	23*	-4%
COc1ccc(/C=C2/C(=O)N=C(N)N2C)cc1OC	11	-3%	-8%	3%	1	2%
Cn1ncc2c1ncn1nc(COc3ccc4ccccc4c3)nc21	-15	-2%	2%	0%	40*	0%
CN(C)c1ccc(-c2ccccc2)nn1	94*	-18%	0%	25µM*	32*	-11%
Cc1ccc(-c2[nH]ncc2CNCCc2cnn(-c3ccccc3)c2)cc1C	-8	0%	2%	2%	1	?
COc1ccc(CCC(=O)NC2CC(=O)N(c3ccc(C)c(C)c3)C2)cc1 (configuration not stated)	.	7%	.	.	.	.

Screening results deposited in PubChem by National Center for Advancing Translational Sciences (NCATS).
